Only some compounds are listed: those with a hit (about 21% of all), similar ones and a draw of the others.
Shiga toxin inh – Shiga toxin inhibition | hit rate 9.2% among 290,000 | Vero cells, Shiga toxin protein synthesis inhibition reporter | inhibition, % at 38.7 µM; in the data active = inhibition mostly above about 28%, no sharp cut-off; inactive = mostly below about 43%; also: 0% is about no effect
Pf growth 96h – P. falciparum growth inhibition at 96 hour, primary screen for plastid delayed-death inhibitors | Potency, µM (top dose mostly 28.7 µM), inactives show at the highest dose activity change, negative = inhibition, actives largely listed as inhibitors | P. falciparum luciferase reporter growth, 96 h | hit rate 6.9% among 320,000; also: potency is read from the fitted curve at half-maximal effect; % is scaled to controls: 0 for no effect and ±100 for the full control effect
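Plates of compound plus infected erythrocytes (2% hematocrit, 0.05% parasitemia final) incubate 96 hours, 37 C, 5% CO2. Detection reagent added; reduced luminescence from the parasites' luciferase reporter flags inhibition.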
CHX counter – counter-screen for Shiga toxin inhibitors: cycloheximide protein synthesis inhibition. cell reporter, cycloheximide protein synthesis inhibition counterscreen. max response, %. hit rate 12% among 300,000. AID 2314; in the data active = max response mostly above about 13%, no sharp cut-off; inactive = mostly below about 14%; also: read at 38.3 µM for the half of the compounds with a filed dose; 0% is about no effect
Pf growth 48h – inhibits P. falciparum growth in the first generation, 48 h; P. falciparum luciferase growth in erythrocytes, 48 h; Potency, µM (series often up to 28.7 µM), without a hit: at the highest dose activity change, negative = inhibition, actives largely listed as inhibitors; hit rate 5.9% among 310,000; AID 504832; also: potency is read from the fitted curve at half-maximal effect; % is scaled to controls: 0 for no effect and ±100 for the full control effect
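First compound was added to culture medium, then infected red cells at 0.1% parasitemia and 2% hematocrit (final). After incubation at 37 C under 5% CO2, luciferase detection reagent was dispensed and light output recorded.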
Active calls of the source: *; ? = inconclusive; · = no result given. Unless noted, calls follow the shape of the dose curve; as a rule, active = well fitted inhibition curve with a large enough effect; inconclusive = small, poorly fitted or top-dose-only effect, or another doubt; inactive = no such curve, though single readings can be large or run the other way.

SMILES	Shiga toxin inh	Pf growth 96h	CHX counter	Pf growth 48h
COc1ccc(OC2C(=O)N(c3cc(C)ccc3C)C2c2ccc(OC)c(OC)c2)cc1 (stereo not drawn)	-13	20%	-4	7.4µM*
O=C1CS/C(=N/N=C2CCCC2)N1	7	3.3µM*	-6	-14%
O=[N+]([O-])c1cc(/C=N\Nc2nccs2)ccc1O	-5	·	-2	?
CCc1cccc(NC(=O)C2CCCN2S(=O)(=O)c2ccc3c(c2)n(C)c(=O)c(=O)n3C)c1 (stereo not drawn)	12	-8%	0	-10%
CCOC(=O)N1CCN(C(=O)c2c(-c3c(Cl)cccc3Cl)noc2C)CC1	-6	2%	2	-5%
CC1CCN(CCCCOc2cccc(Br)c2)CC1	-6	2.6µM*	-4	?
Cc1ccc2c(CC(=O)NCC3(N4CCOCC4)CCCCC3)coc2c1C	·	9.3µM*	·	?
CCN1C(=O)[C@H]2[C@@H](c3ccc(-c4ccccc4)cc3)N3CCCC[C@@]3(C(=O)OC)[C@H]2C1=O	·	?	·	10µM*
Clc1ccc(OCCn2c(-c3ccco3)nc3ccccc32)cc1	-17	12µM*	7	·
CC1=CC23C(=O)C(C=C(CO)[C@@H](O)[C@]2(O)[C@H]1O)[C@H]1[C@@H](C[C@H]3C)C1(C)C (stereo partly drawn)	-3	·	-2	·
Cc1cc(=O)oc2cc(OC(C)C(=O)Nc3ccc(N4CCCCC4)cc3)ccc12 (stereo not drawn)	-4	8%	2	?
CC(=O)Nc1ccc(S(=O)(=O)N[C@@H](C)C(=O)OCC(=O)NC2CCCC2)cc1	·	-27%	·	?
COc1ccc(CC(=O)NCc2ccccc2)cc1	-1	?	-2	15%
COc1ccc(C(F)(F)F)cc1N/C=C/c1nnnn1-c1ccc2ccccc2c1	11	16%	-5	-6%
CC(C)Oc1ccc(C(=O)Nc2cccc3cccnc23)cc1	59*	-9%	27*	22%
CCC(C(=O)NCCCN1CC(C)CC(C)C1)n1ncn2c(cc3occc32)c1=O (stereo not drawn)	-3	?	11	?
CC(C)CCNC(=O)C(c1ccc(O)cc1)N(Cc1cccs1)C(=O)C1COc2ccccc2O1 (stereo not drawn)	-13	47%	-2	?
O=C(CC(=O)Nc1ccccn1)Nc1ccccn1	15	9.3µM*	18*	144%
N/C(=N\OC(=O)COc1ccc2ccccc2c1Br)c1ccncc1	91*	-13%	24*	26%
CC(C)(C)c1ccc(C(=O)NC(=S)N2CCCC2)cc1	28	5%	32*	?
O=C(CN1C(=O)C2CC=CCC2C1=O)Nc1nc2ccccc2s1 (stereo not drawn)	52*	89%	28*	52%
O=C1CSC(c2cn(-c3ccccc3)nc2-c2cccs2)N1Cc1ccccc1 (stereo not drawn)	-16	2%	0	·
Cn1c(C(=O)NCc2cccs2)cc2oc3ccccc3c21	82*	·	62*	59%
CCCCC1(O)CC(C(F)(F)F)=NN1C(=O)COc1ccccc1 (stereo not drawn)	12	0.12µM*	-2	-9%
CCC1=C(OC(=O)N(CC)CC)N2C(=O)OC(=NCc3ccccc3)[C@]2(C)[C@H]2C1=CC[C@H]1C(=O)N(CC(=O)OC)C(=O)[C@H]12	-2	9.3µM*	-2	8.3µM*
SMILES	Shiga toxin inh	Pf growth 96h	CHX counter	Pf growth 48h
Cc1cccc(C)c1NC(=O)CN(C1CCCCC1)S(C)(=O)=O	-9	-28%	2	-1%
COc1ccc(-c2cc(C(F)(F)F)c3c(n2)sc2c(O)cc(=O)[nH]c23)c(OC)c1	-8	?	-4	?
COc1ccc(CCN)cc1OC	16	?	-3	-18%
CCOc1ncccc1C(=O)Nc1ccc(C(=O)Nc2ccc(OC)cc2)cc1	·	4%	·	?
CC(C)(C)c1ccc(-c2nc(C#N)c(N3CCC(C(N)=O)CC3)o2)cc1	1	?	8	?
CCOc1cc(S(=O)(=O)NCc2ccco2)c(OCC)cc1-n1cnnn1	76*	?	34*	-1%
CC(C)Oc1ccc(C(=O)OCC(=O)NC(=O)NC2CCCC2)cc1	·	-23%	·	-28%
Cc1cccc(C(=O)NC(=S)Nc2ccc3[nH]c(=O)[nH]c3c2)c1	18	29%	16*	35%
COc1ccc(-n2nc(C(=O)NCC(=O)Nc3cccc(Cl)c3)c3ccccc3c2=O)cc1	-6	12µM*	-3	9.3µM*
CCN(CC)S(=O)(=O)c1ccc(C)c(N=C=S)c1	12	-1%	-2	6%
Oc1cccc(N2Cc3ccccc3C2)c1	31*	22%	11	6%
CC(=O)N1N=C(c2cccs2)CC1c1cc2cc(C)ccc2nc1Cl (stereo not drawn)	33	3%	-1	13%
CCN(CC)CC(O)c1ccc(C2CCCC2)cc1 (stereo not drawn)	-18	13µM*	-4	10µM*
CCC(=O)NCCc1nc2cc(NC(=O)c3ccccc3Cl)ccc2n1C	62*	140%	32*	115%
OCCCCNCc1ccc(OCc2ccccc2Cl)cc1	26	?	25*	?
CCOC(=O)N1CCN(C(=O)c2cc(COc3ccc(F)cc3F)on2)CC1	88*	?	49*	5%
CCOC(=O)c1cc(C)sc1/N=C/C1=C(O)CCCC1=O	39	21%	-2	13%
CCNc1nc(-c2ccc(Cl)cc2)cs1	81*	·	52*	272%
Cc1ccc2c(c1)sc1nc(=O)n(-c3cccc(Cl)c3)c(=O)n12	29	160%	19*	96%
CN1CCN(NC(=O)Nc2ccc(F)cc2)CC1	-6	?	-1	4%
COc1ccc(CCC(=O)N2c3ccccc3CC2C)cc1 (stereo not drawn)	88*	0%	35*	13%
O=C(Nc1ccccc1)c1cc(-n2cnnc2)ccc1Cl	-14	43%	-1	-11%
CCOc1ccc(N2C(=O)c3cccnc3C2Nc2ccc(C)c(C)c2)cc1 (stereo not drawn)	-8	4.7µM*	-1	·
CCCCNC(=O)c1cn(-c2ccc(OCC)cc2)c(=O)c2cc(OC)c(OC)cc12	-10	-1%	1	·
O=c1c2ccccc2nc(/C=C/c2ccc(O)c(O)c2)n1-c1ccccc1	10	-22%	7	?
SMILES	Shiga toxin inh	Pf growth 96h	CHX counter	Pf growth 48h
COCC(=O)N1CCC(Oc2ccc(C(=O)N(C)C3CCCCC3)cc2)CC1	-3	-19%	-4	5%
Cc1cc(/C=N/NC(=O)C(=O)NCc2ccccn2)c(C)n1-c1ccccc1	46*	18%	28*	29%
CCOc1ccc(C(=O)Nc2nnc(C3=COCCO3)o2)cc1	19	-28%	8.4*	-22%
Cn1cccc1CC(=O)N/N=C\c1c2ccccc2cc2ccccc12	28	22%	-3	18%
CCCCC(=O)NC(NC(=S)N1CCOCC1)C(Cl)(Cl)Cl (stereo not drawn)	-31	·	-7	8.3µM*
COc1ccc(OC)c(NC(=O)C2CC(/C=C/c3ccccc3)=NO2)c1 (stereo not drawn)	-6	?	-7	-2%
O=C(CC1NCCNC1=O)Nc1cccc([N+](=O)[O-])c1 (stereo not drawn)	-7	0%	13	15%
CC1CCN(C(C(=O)NC2CCCCC2)c2cc3c(cc2[N+](=O)[O-])OCO3)CC1 (stereo not drawn)	31	51%	-2	9.3µM*
Clc1ccc(CCNc2nc3ccccc3n3nnnc23)cc1	8	-30%	4	·
S=c1[nH]nc(-c2n[nH]c3c2CCC3)n1/N=C/C=C/c1ccco1	-7	1%	-1	2%
CC(C)(C)Nc1nc(Cl)nc(NC(C)(C)C)n1	12	15µM*	5	0%
